Results: PubChem BioAssay (Tox21)
Results filed as inconclusive are left out. Entries that show only a call come without a potency. Activity calls are given as the source filed them. Calls come from the whole dose curve; as a rule, active = well fitted cell-killing curve with a large enough effect in the repeat runs (not every such curve was filed as active); inconclusive = weak or mixed curves, or effect the other way; inactive = no such curve, though single readings can be large or run the other way.
Potency is the fitted concentration of half-maximal effect.

Test: qHTS assay to identify small molecule antagonists of the estrogen related receptor signaling pathway with the pleiotropic PPARgamma coactivator (PGC) from Tox21 10K library - cell viability counter screen (AID 1224840); note: nearly all actives have a fitted effect of over 40% in size
Details: PGC/ERR reporter cells viability, CellTiter-Fluor, 17.5 h; series mostly up to 92.4 µM
Source text: National Center for Advancing Translational Sciences [NCATS]
NIH Chemical Genomics Center [NCGC]
U.S. Environmental Protection Agency [EPA]
National Institutes of Environmental Health Sciences [NIEHS]
National Toxicology Program [NTP]
U.S. Food and Drug Administration [FDA]
Estrogen related receptors (ERRs), the first orphan nuclear receptors discovered, play an important role in the control of cellular energy metabolism. ERRs are required for high-energy production in response to the environmental challenges. The pleiotropic PPARgamma coactivator (PGC) is a major partner of ERR and a key regulator in energy homeostasis. Together they have been implicated in the etiology of metabolic disorders such as Type 2 diabetes and metabolic syndrome. ERR-alpha was also identified as an adverse marker for breast cancer progression; ERR-alpha-positive tumors have a poor prognosis. To screen and to identify environmental compounds that perturb the ERR and PGC/ERR signaling pathways could provide valuable information for potential therapeutic or preventive measures in the treatment of metabolic disease. To differentiate true PGC/ERR antagonists or agonist from cytotoxic substances, the assay is multiplexed with cell viability assay.
Tox21 Assay Protocol Summary:
The PGC/ERR cells were dispensed at 2,000 cells/5 ul/well in 1536-well white plates using a Multidrop dispenser. After the assay plates were incubated at a 37 C/5% CO2 incubator for 6 hours, 23 nL of compounds dissolved in DMSO, positive and negative controls or DMSO only was transferred to the assay plate by a pin tool. The plates were incubated at 37 C for 17.5 hours. 1 ul/well of CellTiter-Fluor reagent was added into the assay plates using a Flying Reagent Dispenser. After 30-minute incubation at 37 C/5% CO2, the fluorescence intensity in the plates was measured using a ViewLux plate reader.
With `Cn1c(NCCN(CCO)CCCc2ccc([N+](=O)[O-])cc2)cc(=O)n(C)c1=O` the Potency was “inactive”. In the case of `O=C1CCCCCO1`, the Potency was “inactive”. In the case of `Cc1cccc(C(C)(C)C)c1O`, the Potency was “inactive”. In the case of `Nc1nc(N)c(-c2ccccc2)s1`, the Potency was “inactive”. For `CC(=O)SCc1ccco1`, the Potency was “inactive”. With `O=C(C(=O)c1ccc(Br)cc1)c1ccc(Br)cc1` the viability change, negative = cytotoxic was 3.02% [at 19 µM] (inactive). For `CCN(CC)C(C)=O`, the Potency was “inactive”. In the case of `C=CC[N+]1([C@H]2C[C@H]3[C@@H]4CC[C@H]5C[C@H](OC(C)=O)[C@@H](N6CCCCC6)C[C@]5(C)[C@H]4CC[C@]3(C)[C@H]2OC(=O)CC)CCCCC1`, the Potency was “inactive”. In the case of `O=C(Nc1ccccc1)OCC(CN1CCCCC1)OC(=O)Nc1ccccc1` (stereo not given), the Potency was “inactive”. With `CC(=O)/C(C)=C/C1C(C)=CCCC1(C)C` (stereo not given) the Potency was “inactive”. In the case of `CC(Cc1cccc(C(F)(F)F)c1)NCCOC(=O)c1ccccc1` (stereo not given), the Potency was “inactive”. In the case of `Cc1ccc2c(ccc3ccccc32)c1`, the Potency was “inactive”. For `NCCCN(CCO)CCO`, the Potency was “inactive”. For `CC(=O)Nc1ccc(/C=N/NC(N)=S)cc1`, the Potency was “inactive”. With `CC(C)c1ccccc1C(C)C` the Potency was “inactive”. With `NC(N)=N/N=C/c1c(Cl)cccc1Cl` the Potency was “inactive”. In the case of `NCc1ccccc1`, the Potency was “inactive”. For `CC(C)(Oc1ccc(Cl)cc1)C(=O)OCCCOC(=O)C(C)(C)Oc1ccc(Cl)cc1`, the Potency was “inactive”. With `CC(CN)CCCN` (stereo not given) the Potency was “inactive”. With `CN(C)CC[C@@H](c1ccc(Br)cc1)c1ccccn1` the Potency was “inactive”. In the case of `CCCCCCCCCC=O`, the Potency was “inactive”. With `O=S1(=O)c2cccc3cccc(c23)N1CCCN1CCN(c2ccc(F)cc2)CC1` the Potency was “inactive”. In the case of `CC(C)c1cccc(C(C)C)c1NC(=O)NS(=O)(=O)c1cc(C(C)(C)O)co1`, the Potency was “inactive”. In the case of `O=C(O)Cc1cc(I)c(Oc2ccc(O)c(I)c2)c(I)c1`, the Potency was “inactive”. In the case of `FC(F)(F)C(F)(F)C(F)(F)C(F)(F)C(F)(F)C(F)(F)CCI`, the Potency was “inactive”. In the case of `CNCC[C@@H](Oc1ccccc1C)c1ccccc1`, the Potency was “inactive”. In the case of `C=CC(=O)OCC(C)OCC(C)OCC(C)OC(=O)C=C` (stereo not given), the Potency was 54.5 µM (active). For `CC(=O)CC(=O)c1ccccc1`, the Potency was “inactive”. For `CN(C)CCCOc1nn(Cc2ccccc2)c2ccccc12`, the Potency was “inactive”. For `CCC(C)N(C)C(=O)c1cc2ccccc2c(-c2ccccc2Cl)n1` (stereo not given), the Potency was “inactive”. For `CC[C@@H]1C[C@H](N(Cc2cc(C(F)(F)F)cc(C(F)(F)F)c2)C(C)=O)c2cc(C(F)(F)F)ccc2N1C(=O)OC(C)C`, the Potency was “inactive”. For `CN(c1nccc(=O)[nH]1)C1CCN(c2nc3ccccc3n2Cc2ccc(F)cc2)CC1`, the Potency was “inactive”. In the case of `O=C(NN1CCCC1)NS(=O)(=O)c1ccc(Cl)cc1`, the Potency was “inactive”. With `c1ccc(OCc2ccc(CCCN3CCOCC3)cc2)cc1` the Potency was “inactive”. In the case of `CN(C(=O)CCCOc1ccc2[nH]c(=O)ccc2c1)C1CCCCC1`, the Potency was “inactive”. In the case of `COC(Cc1ccccc1)OC`, the Potency was “inactive”. With `CCCCCCOC(=O)CCC` the Potency was “inactive”. In the case of `NC1CCN(c2nc3c(cc2F)c(=O)c(C(=O)O)cn3-c2ccc(F)cc2F)C1` (stereo not given), the Potency was “inactive”. For `Oc1ccc(Cc2ccccc2)cc1`, the Potency was “inactive”. For `CCCCCC/C=C/C=O`, the Potency was “inactive”.
